From PubChem BioAssay AID1671190 (National Center for Advancing Translational Sciences (NCATS), 2021)
“And” between values parts separate entries of the source, which are not always exact repeats. Equal entries are not always repeated. Screen size: about 580,000 compounds; about 6,100 (1.1%) were called active. Roughly 15% stayed inconclusive and do not appear here. Calls follow the shape of the dose curve; as a rule, active = well fitted inhibition curve with a large enough effect; inconclusive = small, poorly fitted or top-dose-only effect, or another doubt; inactive = no such curve, though single readings can be large or run the other way. Shown is part of a subset that was picked to be rich in actives. Where a call stands in place of a potency, no number is given.

target: Polyunsaturated fatty acid lipoxygenase ALOX12 (Homo sapiens) (UniProt P18054); assay: Primary qHTS assay for inhibitors of human arachidonate 12S-lipoxygenase (ALOX12): Round 2; conditions: purified 12hLO, xylenol orange hydroperoxide absorbance; series mostly up to 108 µM
In short: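 Purified human 12hLO at 150 nM in 25 mM Hepes, 0.01% Triton X-100, pH 7.0, preincubated 15 min at room temperature with compound. Reaction started with 40 uM arachidonic acid, 30 min at room temperature. Hydroperoxide measured by Fe-xylenol orange, 573/405 nm absorbance ratio.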
Potency is read from the fitted curve at half-maximal effect.

Polyunsaturated fatty acid lipoxygenase ALOX12 (Homo sapiens), sequence (P18054 whole entry, looked up): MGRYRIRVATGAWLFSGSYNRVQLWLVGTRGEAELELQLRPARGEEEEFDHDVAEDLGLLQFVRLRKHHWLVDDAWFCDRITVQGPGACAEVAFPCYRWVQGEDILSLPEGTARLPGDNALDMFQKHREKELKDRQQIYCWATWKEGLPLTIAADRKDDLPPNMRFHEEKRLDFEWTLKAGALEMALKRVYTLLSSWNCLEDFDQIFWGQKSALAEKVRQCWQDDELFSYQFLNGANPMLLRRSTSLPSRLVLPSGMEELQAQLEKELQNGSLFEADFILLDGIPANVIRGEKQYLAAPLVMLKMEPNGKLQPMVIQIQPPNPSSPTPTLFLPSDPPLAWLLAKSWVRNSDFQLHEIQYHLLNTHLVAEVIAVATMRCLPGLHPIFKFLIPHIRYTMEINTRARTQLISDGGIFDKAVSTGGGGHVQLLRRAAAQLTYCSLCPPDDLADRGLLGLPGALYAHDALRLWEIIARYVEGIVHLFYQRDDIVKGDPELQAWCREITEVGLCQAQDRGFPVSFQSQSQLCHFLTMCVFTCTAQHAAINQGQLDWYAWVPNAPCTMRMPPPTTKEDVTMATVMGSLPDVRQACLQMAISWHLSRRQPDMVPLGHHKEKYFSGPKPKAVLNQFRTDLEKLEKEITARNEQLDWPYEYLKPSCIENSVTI

Structure (SMILES) | Potency
Cc1nnc(C(=O)Nc2ccc(C(=O)NCc3ccc4c(c3)OCO4)cc2)s1 | inactive
CC(C)CCC(=O)Nc1cc(S(=O)(=O)N2CCOCC2)ccc1N1CCCC1 | inactive
O=C(Nc1ccc(Cl)cc1)c1csc([C@@H]2O[C@H](CO)[C@H](O)[C@H](O)[C@H]2O)n1 | inactive
N#Cc1ccccc1CN1C(=O)S/C(=C/c2cccn2-c2cccc(C(=O)O)c2)C1=O | inactive
CC(=O)NC(C(=O)NC(C)c1cccc(Cl)c1)C(C)C (stereo not drawn) | inactive
CC(C)CNc1nc(-c2ccc3c(c2)CCCN3S(C)(=O)=O)cs1 | 14.1 µM (active)
Fc1ccc(NCC23CC4CC(CC(C4)C2)C3)cc1 | inactive
COc1ccc(NC(=O)c2nn(C)c(=O)c3ccccc23)cc1OC(F)F | inactive
Cc1c(Cl)cccc1NC(=O)[C@@]1(CC(=O)O)CC(/C=C/c2ccccc2)=NO1 | inactive
Cc1cc2c(cn1)C(=O)c1ccccc1-2 | inactive
CCCn1nc(C(=O)Nc2nc(-c3ccc(NC(C)=O)cc3)cs2)c2ccccc2c1=O | inactive
COc1ccccc1CNC(=O)c1ncoc1-c1cccc(C)c1 | inactive
Cc1ccccc1CNC(=O)c1cc(-c2ccncc2)nc2ccccc12 | inactive
Cc1cccc(-c2nc3cnccn3c2NCCC(=O)N2CCCCCC2)c1 | inactive
O=C(CN1CCN(S(=O)(=O)c2cc(Cl)ccc2Cl)CC1)c1ccc(O)c(O)c1 | 1.41 µM (active)
CCOC(=O)c1c(C)[nH]c(C(=O)OC)c1C | inactive
CC(=O)NC(NC(=S)Nc1c(C)n(C)n(-c2ccccc2)c1=O)C(Cl)(Cl)Cl (stereo not drawn) | inactive
Cc1noc(C)c1CS(=O)(=O)c1cc(Cl)ccc1Cl | inactive
COc1cccc2cc(S(=O)(=O)c3ccc(Cl)c(Cl)c3)c(=O)oc12 | inactive
O=C(CN1CCN(C(=O)CCCc2c[nH]c3ccccc23)CC1)NC1CC1 | inactive
Cc1cccc(OCCn2c(CN3CCCCC3)nc3ccccc32)c1 | inactive
O=C(O)/C=C/c1ccccc1Cl | inactive
CN(CC(=O)Nc1ccc(Cl)cc1)C(=O)c1ccc(COc2ccccc2)cc1 | inactive
O=C(NCC1CCN(c2cc(-c3ccc(Cl)cc3)[nH]n2)CC1)c1ccc2nc[nH]c2c1 | inactive
Cc1nc(-c2ccccc2Cl)sc1C(=O)NC1C=CS(=O)(=O)C1 (stereo not drawn) | inactive
C[C@H]1CN(C(=O)Nc2ccc(F)cc2)C[C@@H]1c1nc(-c2ccccc2)no1 | inactive

Structure (SMILES) | Potency
CN(CC(=O)Nc1ccc2c(c1)OC1(CCCCC1)O2)Cc1cccs1 | inactive
O=C(CN1c2ccccc2S(=O)(=O)c2ccccc21)Nc1cccc(C(F)(F)F)c1 | inactive
O=C(CCc1c[nH]c2ccccc12)Nc1ccc(F)cc1 | inactive
CC(=O)N1CCC2(CCCN(Cc3ccccc3)C2)CC1 | inactive
Cc1nn(-c2ccc(F)cc2)c(Oc2ccccc2F)c1CCC(=O)NCC1CCCO1 (stereo not drawn) | inactive
Cc1nccn1-c1ccc(NC(=O)[C@H]2O[C@@H](n3ccc(=O)[nH]c3=O)[C@H](O)[C@@H]2O)cc1 | inactive
CCc1ccc(-c2cc(C(=O)NCc3ccco3)c3ccccc3n2)s1 | 17.8 µM (active) and 35.5 µM (active)
COc1ccc(-c2nn(-c3ccccc3)cc2/C=C\C(=O)Nc2ccc(C(=O)O)cc2)cc1 | 39.8 µM (active)
CC(=O)C1=C(C)N(Cc2ccccc2)C(=S)NC1c1cccc(Br)c1 (stereo not drawn) | 44.7 µM (active)
O=C(O)/C=C/c1ccc(Cl)cc1Cl | inactive
O=C(Nc1cccc(Br)c1)c1csc2c1CCCC2 | inactive
CCc1ccc(-n2ccc3nc(N4CCc5ccccc5C4)ncc3c2=O)cc1 | 39.8 µM (active)
CNC(=O)c1ccc(NC(=O)CCn2c(=O)oc3cc(S(=O)(=O)N4CCCC4)ccc32)cc1 | 35.5 µM (active)
Cc1ccccc1-n1cnnc1SCC(=O)NC(C)c1cccc2ccccc12 (stereo not drawn) | inactive
CCOc1ccc(CNC(=O)c2cc(-c3ccc(Cl)s3)nc3ccccc23)cc1 | inactive
COc1ccc(CCNC(=O)CSc2nc(C)nc3c2oc2ccccc23)cc1OC | inactive
C/C(=N/NC(=O)c1ccc(Br)o1)c1ccc(C)o1 | inactive
COc1ccc(S(=O)(=O)N[C@@H]2C=C[C@@H](CC(=O)N3CCc4ccccc4C3)O[C@@H]2CO)cc1 | 25.1 µM (active)
O=C(CCC1NC(=O)c2ccccc2NC1=O)NC1CCCCCC1 (stereo not drawn) | inactive
CC1CCN(S(=O)(=O)c2ccc3c(ccc(=O)n3CC(=O)NCc3ccccn3)c2)CC1 | inactive
Fc1ccc(N/N=C/c2cccc(/C=N/Nc3ccc(F)cc3F)c2)c(F)c1 | inactive
O=C(NC1CCS(=O)(=O)C1)c1cc2sccc2n1Cc1ccccc1 (stereo not drawn) | inactive
CCC(=O)Nc1cccc(C(=O)OCc2cc(=O)n3nc(CC)sc3n2)c1 | inactive
CC(C)(C)C1C/C(=C/c2ccco2)C(=O)/C(=C/c2ccco2)C1 (stereo not drawn) | 39.8 µM (active)
Nc1nc(COC(=O)c2ccc(OC(F)F)cc2)nc2ccccc12 | inactive
COC(=O)c1sc2ncccc2c1-n1c(C)ccc1C | inactive

Structure (SMILES) | Potency
O=C(NCCc1ccccc1)Oc1ccc(Cl)cc1 | inactive
CCn1nc(C(=O)Nc2ccccc2Oc2ccccc2)c2ccccc2c1=O | inactive
COCCn1nc2n(c1=O)CCN(S(=O)(=O)c1ccc(Cl)s1)CC2 | inactive
N#Cc1cccc(CN2CCC(c3ccnn3CCO)CC2)c1 | inactive
CC1(C)CC(=O)C/C(=N/NC(=O)c2ccc(NC(=O)C3CC3)cc2)C1 | inactive
CCC(CC)C(=O)Nc1cccc(C(=O)N2CCCC2)c1 | inactive
C=CCOc1cccc(C2NC(=O)c3ccccc3O2)c1 (stereo not drawn) | inactive
Cc1c(S(=O)(=O)N2CCCC2c2cccc(F)c2)cnn1C(F)F (stereo not drawn) | inactive
CCCCc1ccc(Nc2nnc(SCC(=O)NC(C)C)s2)cc1 | inactive
CC(C)CN1CCOC(CNC(=O)N2CCN(S(=O)(=O)c3ccc(C#N)cc3)CC2)C1 (stereo not drawn) | inactive
FC(F)(F)c1ccccc1-c1cc(NCc2ccccc2)ncn1 | 15.8 µM (active)
CC(=O)Nc1cccc(C(=O)N2CCC3(CC2)NC(=O)N(c2cccc(Cl)c2)N3)c1 | 1.41 µM (active)
Cc1noc(/C=C/c2ccco2)c1S(=O)(=O)N1CCC(C(=O)N2CCc3ccccc32)CC1 | 14.1 µM (active)
CN(C)C(=O)C(NCCc1c[nH]c2ccccc12)c1ccccc1 (stereo not drawn) | inactive
Cc1ccc(NC(=O)CN2C(=O)C(C)(C)c3cc(S(=O)(=O)N4CCCCC4)ccc32)cc1F | inactive
CC(CCc1ccccc1)NC(=O)C1CC=CCC1 (stereo not drawn) | inactive
Cc1csc2nc(COc3ccc(NC(=O)COc4ccccc4)cc3)cc(=O)n12 | inactive
O=C(CNc1ccccc1)NNC(=O)c1cc(-c2ccccc2)nn1-c1ccccc1 | inactive
CC(=O)C(=Cc1ccc(-c2cccc([N+](=O)[O-])c2)o1)C(C)=O | 0.631 µM (active)
C=CCNC(=O)N1CC[C@H]2CC(=O)N(c3ccccc3)CC[C@H]2C1 | inactive
COc1ccc(OC)c(/C=C/C(=O)Oc2ccccc2Cl)c1 | inactive
CCOc1ccc(C(=O)N2CCC(c3n[nH]c(=O)n3-c3ccccc3)CC2)cc1OCC | inactive
CCNC(=O)O[C@@H]1CO[C@H]2[C@@H]1OC[C@@H]2NC(=S)Nc1cccc2ccccc12 | 56.2 µM (active)
CCOc1ccc(-n2c(N)c(C(=O)NCC3CCCO3)sc2=S)cc1 (stereo not drawn) | inactive
CCCCC(=O)Nc1ccccc1C(C)CC (stereo not drawn) | inactive
Cc1ccc(N/N=C/C=C/c2ccccc2)cc1Cl | 2.82 µM (active)

Structure (SMILES) | Potency
S=c1[nH]nc(-c2cc(-c3ccsc3)n[nH]2)n1-c1ccccc1 | 15.8 µM (active)
Cn1c(SCC(=O)N2CCc3ccccc32)nnc1-c1ccc(F)cc1 | inactive
CCOc1ccc(OCC)c(NS(=O)(=O)c2ccc3[nH]c(=O)ccc3c2)c1 | inactive
CCC(CC)C(=O)Nc1ccc(S(=O)(=O)Nc2nccs2)cc1 | inactive
CCCn1nc(C(=O)N(CCOC)Cc2cccs2)c2ccccc2c1=O | inactive
Cc1nc(C)c(-c2csc(NCCc3ccccc3)n2)s1 | 5.01 µM (active)
O=C(Cc1ccc(Cl)cc1)Oc1ccc2ccccc2c1 | inactive
O=C(CSc1nnc(Cc2ccccc2)n1-n1cccc1)Nc1ccccc1 | inactive
COc1ccc(-c2cc(N3CCN(C(=O)c4cc(OC)cc(OC)c4)CC3)n[nH]2)cc1 | inactive
CN(Cc1ccc(F)cc1F)C(=O)COc1ccc2ccc(=O)oc2c1 | inactive
COc1ccc(S(=O)(=O)Nc2ccc(O)c(Sc3nc4ccccc4s3)c2)cc1 | 44.7 µM (active) and 22.4 µM (active)
Cc1ccc(-c2cn3nc(N4CCCC(C(=O)NCCc5cccs5)C4)sc3n2)cc1 (stereo not drawn) | inactive
Cc1nc2c(c(C)c1CCC(=O)NCCN1CCCC1)c(=O)n(C)c(=O)n2C | inactive
COc1nc(NCc2ccc(Cl)cc2)nc(OC)n1 | inactive
CCCCNC(=O)C(C#N)c1nc2ccccc2nc1N1CCN(C(=O)OCC)CC1 (stereo not drawn) | inactive
Cn1c(=O)c2c(nc(CN3CCc4ccccc4C3)n2CCCc2ccccc2)n(C)c1=O | inactive
COc1ccc(N2CCN(c3nc(-c4ccccc4F)nc4ccccc34)CC2)cc1 | inactive
CCOC(=O)C1=C(NC(=S)NC(=O)c2ccccc2)c2ccccc2CC1(C)C | 22.4 µM (active)
COC(=O)c1c(NC(=O)CCCOc2ccccc2)sc2c1CCC(C)C2 (stereo not drawn) | inactive
CC(C)(C)c1ccc2c(c1)OCCOCCOCCOc1ccc(C(C)(C)C)cc1OCCOCCOCCO2 | inactive
Cc1ccc(C(=O)N2CCC(c3n[nH]c(=O)n3Cc3ccc(F)cc3)CC2)cc1 | inactive
Cc1nc2sccn2c(=O)c1S(=O)(=O)NCCc1ccccc1 | inactive
COc1ccccc1NC(=O)c1cc2ccccc2cc1OCC(N)=O | 35.5 µM (active)
COc1ccc(C(O)(C2CCCCC2)C(CN2CCCC2)c2ccccc2)cc1 (stereo not drawn) | inactive
C=CCNCc1ccc(Cl)c(Cl)c1 | inactive
